{"source": "PubChem BioAssay AID493012", "about": "(Sanford-Burnham Center for Chemical Genomics, 2011)", "note": "Among all 330,000 compounds or so, about 930 (0.28%) were called active.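 The calls were made as follows: active = inhibition of at least 40% at 20 µM, with no more than 30% in the related APOBEC3A deaminase screen; inactive = the rest.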 What follows is part of a selection rich in actives, with near analogues and random picks from the rest."}
{"target": "DNA dC->dU-editing enzyme APOBEC-3G (Homo sapiens) (UniProt Q9HC16)", "sequence (Q9HC16 whole entry, looked up)": "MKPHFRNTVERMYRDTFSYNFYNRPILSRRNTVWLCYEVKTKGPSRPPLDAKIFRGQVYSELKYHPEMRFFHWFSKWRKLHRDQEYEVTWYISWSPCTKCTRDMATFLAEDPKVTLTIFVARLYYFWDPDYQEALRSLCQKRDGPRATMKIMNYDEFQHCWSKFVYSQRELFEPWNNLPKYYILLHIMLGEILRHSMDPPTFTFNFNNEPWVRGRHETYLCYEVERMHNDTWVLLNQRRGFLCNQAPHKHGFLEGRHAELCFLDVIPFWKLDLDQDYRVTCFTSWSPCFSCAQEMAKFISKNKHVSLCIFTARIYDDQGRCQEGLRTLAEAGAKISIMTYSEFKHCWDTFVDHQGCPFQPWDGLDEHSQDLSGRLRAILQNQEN", "test": "APOBEC3G DNA deaminase inhibitors, primary screen, biochemical, fluorescence, single-stranded DNA substrate, uHTS (AID 493012);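 also: plate controls were DMSO wells with A3G for no effect and wells lacking A3G enzyme for full effect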", "details": "recombinant A3G, ssDNA deamination FAM/TAMRA fluorescence; at 20 µM; stronger effect = higher value"}
{"smiles": "O=C(Cc1ccccc1)NNC1CC(=O)N(c2ccc(Br)cc2)C1=O", "note": "(stereo not given)", "inhibition": "4.82% (inactive)"}
{"smiles": "O=C(Nc1ccncc1)Nc1ccc(F)cc1", "inhibition": "-2.01% (inactive)"}
{"smiles": "COc1ccc(C2CC(c3ccccc3)=NN2C(=O)COC(=O)COc2ccccc2)cc1", "note": "(stereo not given)", "inhibition": "-5.97% (inactive)"}
{"smiles": "Cn1c2ccccc2c(=O)c2c(=O)n(Cc3ccco3)c(COc3ccccc3)nc21", "inhibition": "52.8% (active)"}
{"smiles": "CC(C)NC(=O)NNc1c(Cl)cncc1Cl", "inhibition": "-7.21% (inactive)"}
{"smiles": "CCc1c(C)[nH]c(=S)c(C#N)c1C", "inhibition": "40.3% (active)"}
{"smiles": "Fc1ccccc1/C=N/n1c(-c2cccnc2)n[nH]c1=S", "inhibition": "47.1% (active)"}
{"smiles": "COc1ccc(N2CC(C(=O)NCCS(=O)(=O)N3CCN(c4ccccc4)CC3)CC2=O)cc1", "note": "(stereo not given)", "inhibition": "-3.81% (inactive)"}
{"smiles": "CCCCCC(O)c1cccc(OCc2ccc3ccccc3n2)c1", "note": "(stereo not given)", "inhibition": "-6.99% (inactive)"}
{"smiles": "CC(C)c1ccc(NC(=O)COC(=O)c2ccc(CN3CCCC3=O)cc2)cc1", "inhibition": "-5.19% (inactive)"}
{"smiles": "CCOc1ccc(NC(=O)Nc2cc(C)on2)cc1", "inhibition": "65.3% (active)"}
{"smiles": "C/C=C(/C)C(=O)Nc1cccc(C2=NOC3(C2)C[C@@H](C(N)=O)N(C(=O)C2(C)CC2)C3)c1", "note": "(stereo not given in full)", "inhibition": "-16% (inactive)"}
{"smiles": "Cc1nc2scc(-c3cccs3)c2c(=O)n1N", "inhibition": "42.5% (active)"}
{"smiles": "S=c1[nH]nc(-c2cccs2)n1/N=C/c1cccs1", "inhibition": "27.3% (inactive)"}
{"smiles": "CCOC(=O)C(NC(C)=O)C(=O)Nc1ccc(OC)cc1", "note": "(stereo not given)", "inhibition": "-5.93% (inactive)"}
{"smiles": "COc1c(C(C)C)oc2cc3oc(=O)ccc3cc12", "inhibition": "-10.3% (inactive)"}
{"smiles": "COc1ccc2[nH]c(C(=O)N3CCN(C)CC3)c(C)c2c1", "inhibition": "-7.04% (inactive)"}
{"smiles": "CC(=O)c1c(C)[nH]c(=S)c(C#N)c1-c1ccc(F)cc1", "inhibition": "5.87% (inactive)"}
{"smiles": "NC(=O)C1CCN(C(=O)c2ccc(F)c(S(=O)(=O)N3CCOCC3)c2)CC1", "inhibition": "-4.4% (inactive)"}
{"smiles": "CCc1ccc2nc3sc(C(=O)Nc4nnc(CC)s4)c(N)c3cc2c1", "inhibition": "-0.825% (inactive)"}
{"smiles": "CCOC(=O)C1=C(C)Nc2sc(C(=O)c3ccc(Br)cc3)c(N)c2C1c1ccc(C(=O)OC)cc1", "note": "(stereo not given)", "inhibition": "-6.26% (inactive)"}
{"smiles": "CCCn1c(O)c(CN2CCCC(C)C2)c(C)c(C#N)c1=O", "note": "(stereo not given)", "inhibition": "-4.49% (inactive)"}
{"smiles": "Cc1cccc(NC(=O)c2ccc(S(=O)(=O)N(C)CC3CCCO3)cc2)c1C", "note": "(stereo not given)", "inhibition": "1.74% (inactive)"}
{"smiles": "COc1ccc(C2=NO[C@@H]3C(=O)N(Cc4ccccc4)C(=O)[C@H]23)cc1OC", "inhibition": "-9.52% (inactive)"}
{"smiles": "CC(C)(C)NC(=O)Cn1cnc([N+](=O)[O-])n1", "inhibition": "-1.06% (inactive)"}
{"smiles": "COc1ccccc1/C=C/C=N/n1c(-c2ccc(Cl)cc2Cl)n[nH]c1=S", "inhibition": "-7.26% (inactive)"}
{"smiles": "O=C(Cn1cnc2cc([N+](=O)[O-])ccc2c1=O)NC(=O)NCc1ccccc1", "inhibition": "-6% (inactive)"}
{"smiles": "Cc1ccc(S(=O)(=O)N2CCC(Oc3ccc(-n4cnnn4)cc3)CC2)cc1", "inhibition": "-1.49% (inactive)"}
{"smiles": "S=c1[nH]nc(-c2cccs2)n1/N=C/c1cn(-c2ccccc2)nc1-c1ccc(Cl)cc1", "inhibition": "-2.77% (inactive)"}
{"smiles": "Nc1ccccc1SC(C[N+](=O)[O-])c1ccccc1", "note": "(stereo not given)", "inhibition": "75.7% (active)"}
{"smiles": "CCOC(=O)c1cnc(Nc2nc3ccccc3o2)nc1CSC(=S)N1CCCCC1", "inhibition": "-3.98% (inactive)"}
{"smiles": "COc1cccc(NC(=O)CN(C)C(=O)CSCc2nc3scc(-c4cccs4)c3c(=O)[nH]2)c1", "inhibition": "-7.77% (inactive)"}
{"smiles": "Cc1noc(C)c1CSc1nc2cc(S(=O)(=O)N3CCOCC3)ccc2o1", "inhibition": "45.8% (active)"}
{"smiles": "CCOc1cc(C(=S)N2CCOCC2)ccc1OS(=O)(=O)c1ccc(Br)cc1", "inhibition": "-3.84% (inactive)"}
{"smiles": "Cc1[nH]c2ccccc2c1C(=O)CN1CC(C)CC(C)C1", "note": "(stereo not given)", "inhibition": "-4.14% (inactive)"}
{"smiles": "CC(C)NC(=O)NC(=O)COC(=O)c1ccc(NC(=O)CC#N)cc1", "inhibition": "-1.25% (inactive)"}
{"smiles": "CNS(=O)(=O)c1ccc(NC(=O)Nc2ccc3c(c2)OCO3)cc1", "inhibition": "-9.95% (inactive)"}
{"smiles": "COc1cc(C2/C(=C(\\O)c3ccc4c(c3)CC(C)O4)C(=O)C(=O)N2Cc2ccco2)ccc1O", "note": "(stereo not given)", "inhibition": "-3.83% (inactive)"}
{"smiles": "C/C=C\\C=C\\C(=O)N1CC2(CC(c3cccc(NC(=O)/C(C)=C\\C)c3)=NO2)C[C@H]1C(N)=O", "note": "(stereo not given in full)", "inhibition": "-3.46% (inactive)"}
{"smiles": "COc1ccc(NC(=O)c2oc3ccc(S(=O)(=O)N4CCOCC4)cc3c2C)cc1", "inhibition": "-7.26% (inactive)"}
{"smiles": "CCOC(=O)C1=C(N)N2C(=O)C(C)SC2=C(C(=O)OCC)C1c1cc(OC)c(OC)c(OC)c1", "note": "(stereo not given)", "inhibition": "-2.88% (inactive)"}
{"smiles": "O=c1[nH]c(=S)[nH]c2[nH]c(=S)[nH]c12", "inhibition": "93.2% (inactive)"}
{"smiles": "COc1cccc(C(=O)CC(=O)C(=O)Nc2ccc([N+](=O)[O-])cc2C)c1", "inhibition": "51.3% (active)"}
{"smiles": "Cc1cccc(NC(=O)C2CCCN(C(=O)Nc3ccc(F)cc3)C2)c1C", "note": "(stereo not given)", "inhibition": "-9.22% (inactive)"}
{"smiles": "Cc1ccc(S(=O)(=O)N2CCN(S(=O)(=O)N3CCOCC3)CC2)cc1", "inhibition": "-5.83% (inactive)"}
{"smiles": "COc1ccc(OCc2nnc3n2N=C(c2ccccc2)C(CC(=O)O)S3)cc1", "note": "(stereo not given)", "inhibition": "65.2% (active)"}
{"smiles": "S=c1[nH]nc2c3c4c(sc3ncn12)CCCC4", "inhibition": "50.1% (active)"}
{"smiles": "CCOc1cc(C(=S)N2CCOCC2)ccc1O", "inhibition": "51.9% (active)"}
{"smiles": "CC(C)(C)C(=O)c1cnc(Nc2ccccc2)s1", "inhibition": "17.8% (inactive)"}
{"smiles": "COc1ccccc1-n1cn[nH]c1=S", "inhibition": "-7.32% (inactive)"}
{"smiles": "Cc1occc1-c1nnc(SCC(=O)NC2(C#N)CCCC2)n1C", "inhibition": "-13.5% (inactive)"}
{"smiles": "N#Cc1c(Cl)nc(-c2cccnc2)nc1-c1ccccc1", "inhibition": "-2.3% (inactive)"}
{"smiles": "Cc1ccc(-n2c(-c3ccc(Cl)cc3)n[nH]c2=S)cc1", "inhibition": "11.5% (inactive)"}
{"smiles": "O=[N+]([O-])c1ccccc1/C=N/n1c(COc2ccccc2)n[nH]c1=S", "inhibition": "34.8% (inactive)"}
{"smiles": "O=C(COC(=O)c1ncc(Cl)c(Cl)c1Cl)NC1CCS(=O)(=O)C1", "note": "(stereo not given)", "inhibition": "-7.97% (inactive)"}
{"smiles": "Cc1sc(NC(=O)c2ccc3ncsc3c2)c(C(N)=O)c1C", "inhibition": "-14.1% (inactive)"}
{"smiles": "Cc1ccsc1/C=N/n1c(=S)[nH]nc(C)c1=O", "inhibition": "-0.898% (inactive)"}
{"smiles": "COc1cccc(OCc2nnc3n2N=C(c2ccccc2)C(CC(=O)O)S3)c1", "note": "(stereo not given)", "inhibition": "-9.67% (inactive)"}
{"smiles": "CC1=C/C(=N\\OS(=O)(=O)c2ccccc2)C=CC1=O", "inhibition": "71.9% (active)"}
{"smiles": "O=c1c2ccccc2oc2nc(C3CCCCC3)n(Cc3ccco3)c(=O)c12", "inhibition": "-6.57% (inactive)"}
